Data on 79 compounds can be found in PubChem BioAssay AID1963822 (ICCB-Longwood Screening Facility, Harvard Medical School, 2024).

A short description of this experiment: anaerobic choline-dependent bacterial growth inhibition – minimal medium, absorbance (AID 1963822). The following applies: Gram-negative bacterium anaerobic choline minimal medium.
Where [1] appears, read: measured here: choline growth z-score, timepoint 1, stronger effect = lower value.

Among all 55,000 compounds or so, about 90 (0.2%) were called active. The rule behind the calls is not given here. The list comes from a sample in which actives are over-represented; it also holds similar structures and randomly drawn compounds.

As to `CCCCOc1ccccc1C1CC(=O)Nc2c1c(C)nn2-c1ccc2nncn2n1` (stereo not drawn), the z-score (stronger effect = lower value) was 0.78 (inactive) and the z-score under setting [1] was 0.83.
The matching figures for `Brc1ccc(-c2nn[nH]n2)cc1`: -1.32 (inactive) and -1.04.
For `O=C(Nc1ccc(Br)cc1F)N1CCN(c2cc(-c3ccccc3)ncn2)CC1`, the z-score reads like this: (stronger effect = lower value) -1.08 (inactive); under setting [1], -1.03.
The corresponding values for `O=C(Nc1ccccc1F)C1CC(=O)N(CCc2c[nH]c3ccc(F)cc23)C1` (stereo not drawn) are -0.07 (inactive) and 0.17.
The corresponding values for `CCOC(=O)c1ccc(NC(=O)CSc2nnc(NC(=O)NC3CCCCC3)s2)cc1` are 0.1 (inactive) and 0.31.
The matching figures for `CCOc1ccc(S(=O)(=O)NC(C)C)cc1-c1nc(C)no1`: 0.37 (inactive) and -1.19.
Take `O=C(COc1ccccc1)Nc1noc(-c2ccc(Cl)cc2)n1`: the z-score is -0.07 (inactive) (stronger effect = lower value) and -0.68 under setting [1].
With `O=C(Cc1csc(NC(=O)Nc2ccc(Cl)cc2)n1)Nc1cccc(Cl)c1`, the z-score was -2.04 (active) (stronger effect = lower value) and -1.2 under setting [1].
The corresponding values for `CCCCC/C=C\CC1OC1CCCCCCCC(=O)O` (stereo not drawn) are -3.37 (active) and -3.13.
The corresponding values for `CCCCC[C@@](C)(O)/C=C/[C@H]1C=CC(=O)[C@@H]1C/C=C\CCCC(=O)O` are -0.26 (inactive) and 0.66.
The corresponding values for `CCCCCC(=O)CC[C@H]1[C@H](O)CC(=O)[C@@H]1C/C=C\CCCC(=O)O` are 0.71 (inactive) and 1.09.
Take `Cc1ccc(N2CC(c3nc(-c4ccc(N5CCCC5)cc4)no3)CC2=O)cc1C` (stereo not drawn): the z-score reads like this: (stronger effect = lower value) 0.33 (inactive); under setting [1], 0.93.
The corresponding values for `CCOc1ccc(NC(=O)NCCn2c(C(F)(F)F)nc3ccccc32)cc1` are 0.3 (inactive) and 0.45.
The corresponding values for `CCOC(=O)c1cnn(CCOC(=O)COC)c1NC(=O)COC` are 0.06 (inactive) and 0.2.
The matching figures for `COC(=O)c1cc(S(=O)(=O)N2CCCC2C(=O)N2CCc3ccccc32)cn1C` (stereo not drawn): -0.38 (inactive) and -0.18.
`Cc1ccc(-c2noc(CCn3nc(-c4ccc5c(c4)OCO5)ccc3=O)n2)cc1`: the z-score by setting is: (stronger effect = lower value) 1.77 (inactive); under setting [1], 1.44.
The corresponding values for `CC(C)NC(=O)Cc1csc(NC(=O)C2CC2)n1` are 0.37 (inactive) and -0.55.
The corresponding values for `Cn1c(=O)n(-c2ccc(F)cc2)c2nc(-c3cccc(F)c3)nc(C(N)=O)c21` are -0.47 (inactive) and 0.68.
The corresponding values for `Cc1nc(-c2ccc(C)c(S(=O)(=O)N3CCC(C(=O)N4CCN(c5ccc(F)cc5)CC4)CC3)c2)no1` are 0.78 (inactive) and 0.51.
As for `Cc1sc2cc(C(=O)NCCN3CCN(C)CC3)[nH]c2c1CN1CCCCC1`, the z-score reads like this: (stronger effect = lower value) -0.21 (active); under setting [1], -4.45.
The matching figures for `CCC(=O)NCCc1nc2cc(NC(=O)C3CCCCC3)ccc2n1C`: -0.79 (inactive) and -0.11.
The matching figures for `CC(C)C(=O)N1CCN(c2ccc(Nc3c4c(nc5nc(-c6ccccc6)nn35)CCCC4)cc2)CC1`: -0.12 (inactive) and 0.82.
Regarding `CCCCCCCC/C=C\CCCCCCCC(=O)OC[C@H](CO)OC(C)=O`, the z-score was 0.47 (inactive) (stronger effect = lower value) and 0.34 under setting [1].
Turning to `CC(C)(C)c1ccc(S(=O)(=O)NCc2nc(N)n(S(=O)(=O)c3ccc(C(C)(C)C)cc3)n2)cc1`, the z-score was -0.11 (inactive) (stronger effect = lower value) and 0.06 under setting [1].
The matching figures for `COc1cc(C2OC(c3ccccc3)=NN2C(C)=O)ccc1O` (stereo not drawn): -1.46 (inactive) and -1.53.
For the compound `CCN(CCCNC(=O)C1CCCN(C(=O)c2cccc(Cl)c2)C1)c1ccccc1` (stereo not drawn), the z-score is -1 (inactive) (stronger effect = lower value) and -1.29 under setting [1].
The matching figures for `CCCC(=O)Nc1cccc(OCc2cc(=O)n3ccccc3n2)c1`: 0.39 (inactive) and 0.6.
The corresponding values for `COc1ccc2nc(-n3nc(C)c4c3NC(=O)CC4c3cc(Br)ccc3OC)sc2c1` (stereo not drawn) are -0.06 (inactive) and 0.15.
As to `CN(C)C(=O)c1cc2c(s1)CCC(C(=O)N(C)C)C2` (stereo not drawn), the z-score reads like this: (stronger effect = lower value) 0.34 (inactive); under setting [1], 0.33.
The matching figures for `COc1cccc(CSc2nc3c(-c4ccccc4)c[nH]c3c(=O)[nH]2)c1`: 0.44 (inactive) and -0.28.
The corresponding values for `CCC(C(=O)Nc1ccccc1OC)n1nc(-c2ccccc2)ccc1=O` (stereo not drawn) are 0.41 (inactive) and -0.44.
The corresponding values for `O=C(CC1CCCC1)N1CCN=C1N1CCCC1` are -1.26 (inactive) and -0.58.
Consider `CCOc1ccc(NC(=O)Nc2ccc(Cn3cnc(-c4nc(-c5ccc(Cl)cc5)no4)c3)cc2)cc1`, for which the z-score (stronger effect = lower value) was 0.25 (inactive) and the z-score under setting [1] is 0.58.
The matching figures for `CCC(Sc1nnc(-c2ccccc2NC(C)=O)c(=O)[nH]1)C(=O)Nc1c(C)cc(C)cc1C` (stereo not drawn): 0.57 (inactive) and -0.51.
The matching figures for `COc1ccc(CSc2nccc3c2ccn3CC(=O)NCc2ccc3c(c2)OCO3)cc1`: 1.77 (inactive) and 1.27.
The matching figures for `O=C1CN(Cc2ccccc2Cl)S(=O)(=O)c2ccccc2N1Cc1cccc(F)c1`: 0.04 (inactive) and 0.04.
As to `COc1ccc(NC(=O)c2ccc(-c3nc(-c4ccccc4)no3)cc2)cc1`, the z-score runs as follows: (stronger effect = lower value) -1.61 (inactive); under setting [1], -1.39.
The matching figures for `Cc1ccc(/C=C/c2nc(-c3ccc4c(c3)[nH]c(=O)c(=O)n4C(C)C)no2)cc1`: 0.12 (inactive) and -0.05.
For `CCCn1c(=O)c2ccccc2n2c(=O)n(CC(=O)c3ccc(C)cc3C)nc12`, the z-score (stronger effect = lower value) was -0.82 (inactive) and the z-score under setting [1] was -0.89.
The corresponding values for `COc1ccc(-c2noc(-c3ccc[nH]c3=O)n2)cc1OC` are 1.32 (inactive) and 1.18.
The corresponding values for `Cc1nc(N2CCCC2)ncc1C(=O)N1CCCCC1` are 0.92 (inactive) and -0.25.
The matching figures for `Cc1cccc(-c2nn3c(=O)cc(CN4CCN(C(=O)c5cccc(Br)c5)CC4)nc3s2)c1`: 0.88 (inactive) and 0.71.
`Clc1ccc(C(CNc2nn3cnnc3c3ccccc23)N2CCCCC2)cc1` (stereo not drawn): the z-score (stronger effect = lower value) was -0.12 (inactive) and the z-score under setting [1] is -0.1.
The matching figures for `COc1ccc2nc(-n3nc(C)c4c3NC(=O)CC4c3ccsc3)sc2c1` (stereo not drawn): -2.13 (active) and -0.51.
The matching figures for `c1ccc(CCNc2c3c(nc4nncn24)CCC3)cc1`: 0.56 (inactive) and 0.78.
The matching figures for `CCC(=O)Nc1nc2cc(NC(=O)Nc3cccc(Cl)c3)ccc2s1`: 0 (inactive) and -0.84.
On to `Cn1c(=O)n(C)c2cc(CNCC(O)c3ccccc3)ccc21` (stereo not drawn), for which the z-score by setting is: (stronger effect = lower value) -0.37 (inactive); under setting [1], -0.32.
As for `COCc1cc(C)nc2sc3c(c12)NC(C)N(c1ccc(C)cc1)C3=O` (stereo not drawn), the z-score is -0.14 (inactive) (stronger effect = lower value) and -1.91 under setting [1].
The matching figures for `CN1CCN(S(=O)(=O)c2ccc3c(c2)C(C)(C)CN3CC(=O)N2CCCC2)CC1`: 1.07 (inactive) and 0.91.
The matching figures for `CCN(CC)C(=O)CSc1nnc2c3ccccc3nc(-c3ccccc3)n12`: 2.11 (inactive) and 1.21.
The corresponding values for `O=C(O)c1cc(N2CCN(c3ccc(Cl)cc3)CC2)ccc1NC(=O)C1CCC1` are 0.22 (inactive) and 0.14.
For the compound `Cc1ccc2c(Cl)c(C(=O)Nc3onc4c3CCCC4)sc2c1`, the z-score is, setting by setting: (stronger effect = lower value) 0.44 (inactive); under setting [1], 0.27.
The corresponding values for `Cc1noc(-c2cccnc2N2CCN(C(c3ccccc3)c3ccccc3)CC2)n1` are 0.85 (inactive) and 0.28.
The corresponding values for `O=C(CN1C(=O)CSc2ccc(S(=O)(=O)N3CCCC3)cc21)Nc1cccnc1` are 0.64 (inactive) and 0.19.
On to `COc1cccc(C2Nc3ccc(Cl)cc3[C@H]3OCCC[C@@H]23)c1OC` (stereo partly drawn), for which the z-score runs as follows: (stronger effect = lower value) 1.2 (inactive); under setting [1], 2.03.
The corresponding values for `O=S(=O)(c1ccccc1F)N1CCN(c2ncnc3c2nnn3-c2ccccc2)CC1` are 1.03 (inactive) and 0.86.
The matching figures for `COc1ccccc1CNc1ncc2nc(-c3ccccc3)oc2n1`: -0.72 (inactive) and -0.32.
The matching figures for `Cc1cc(C)c2nc(C)cc(C(=O)NC3CC3)c2c1`: 1.05 (inactive) and 0.53.
For `COc1ccc(NC(=O)CSc2nc3ccccc3n2Cc2ncc(C)c(OC)c2C)cc1`, the z-score is, setting by setting: (stronger effect = lower value) 0.8 (inactive); under setting [1], 0.74.
For the compound `O=S(=O)(c1ccccc1)c1ccc(N2CCN(c3ccccc3)CC2)nn1`, the z-score by setting is: (stronger effect = lower value) -0.18 (inactive); under setting [1], -1.06.
The corresponding values for `O=C(c1nnc(-c2ccc(S(=O)(=O)N3CCCC3)cc2)o1)N1CCCC1` are 0.25 (inactive) and 0.12.
The matching figures for `CS(=O)(=O)NC1CCN(C(=O)C2CCCC2)C1` (stereo not drawn): 0.08 (inactive) and 0.92.
As for `CCCN(CCC)CCNc1cc(C)nc2c(-c3ccccc3OC)c(C)nn12`, the z-score is 1.1 (inactive) (stronger effect = lower value) and -0.02 under setting [1].
The corresponding values for `Cc1ccc(C(C)C)c(OC(C)C(=O)Nc2onc3c2CCCC3)c1` (stereo not drawn) are -0.74 (inactive) and -0.51.
The corresponding values for `O=S(=O)(c1ccc2c(c1)-c1oncc1CO2)N1CCN(C(c2ccccc2)c2ccccc2)CC1` are 0 (inactive) and -0.77.
The corresponding values for `COc1ccc(-c2cc(Oc3cccc(C(=O)NC4CCCCC4)c3)ncn2)cc1` are 1.55 (inactive) and 1.41.
Regarding `Cc1nc(N2CCC(C(=O)N3CCOCC3)CC2)c2c(C)c(C)oc2n1`, the z-score runs as follows: (stronger effect = lower value) -0.5 (inactive); under setting [1], -0.48.
For the compound `CC(C)c1ccc(N2C(=O)c3cc4ccsc4n3CC2(C)C(=O)NC2CCCC2)cc1` (stereo not drawn), the z-score was 0.43 (inactive) (stronger effect = lower value) and 0.35 under setting [1].
Turning to `CCN(CCCNC(=O)c1cccn2c(=O)c3ccccc3nc12)c1cccc(C)c1`, the z-score (stronger effect = lower value) is 1.29 (inactive) and the z-score under setting [1] was 1.6.
With `CCCC[C@H](C)C[C@H](O)/C=C/[C@@H]1[C@@H](CCCCCCC(=O)O)[C@@H](O)C[C@H]1O`, the z-score (stronger effect = lower value) was 0.5 (inactive) and the z-score under setting [1] was found to be -0.78.
The corresponding values for `COc1ccc2nc(-n3nc(C)c4c3NC(=O)CC4c3ccc4c(c3)OCO4)sc2c1` (stereo not drawn) are 1.23 (inactive) and 1.32.
As to `O=C1Nc2ccccc2Oc2cc(Cl)c(S(=O)(=O)N3CCCC3)cc21`, the z-score (stronger effect = lower value) was 1.05 (inactive) and the z-score under setting [1] is -0.01.
For `COc1cc2[nH]c(=O)n(CCCC(=O)NCCCN3CCN(c4cccc(Cl)c4)CC3)c(=O)c2cc1OC`, the z-score is -0.27 (inactive) (stronger effect = lower value) and 0.11 under setting [1].
The corresponding values for `O=C(Nc1ccc(F)cc1)c1ccccn1` are -3.6 (inactive) and -3.98.
The matching figures for `CCOc1ccc(NC(=O)Nc2ccc(-c3cc4cc(Cl)ccc4[nH]3)cc2)cc1`: -0.97 (inactive) and -1.43.
Regarding `Cc1ccc(-c2cc(C(=O)N3CCN(C)CC3)no2)cc1C`, the z-score by setting is: (stronger effect = lower value) -2.15 (inactive); under setting [1], -1.67.
For `Cc1ccc2c(c1)OCC(=O)N2CC(=O)O`, the z-score was -1.28 (inactive) (stronger effect = lower value) and -1.54 under setting [1].
On to `Cc1ccc(C)c(Cn2cccc(S(=O)(=O)N3CCCC3)c2=O)c1`, for which the z-score was 1.03 (inactive) (stronger effect = lower value) and 0.96 under setting [1].
The corresponding values for `COc1cc(C2Nc3c(C)cc(C)cc3[C@H]3OCC[C@@H]23)cc(Br)c1OC` (stereo partly drawn) are 0.49 (inactive) and 0.1.
